In PubChem BioAssay (EPA / NIEHS):
Records with an inconclusive call do not appear. Calls of active or inactive are those of the source. How the source made its calls: active means hit-call score of the fitted dose curve at least 0.9, where 1 is the maximum; inconclusive means response in the unintended direction; inactive means score below 0.9.

assay: ATG_XTT_Cytotoxicity: Cytotoxicity Assessment in the Attagene TRANS-FACTORIAL HepG2 Assay (AID 2283584)
Procedure, shortened: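 Cells: human HepG2, transiently transfected with MRTU reporter constructs. Exposure 24 h. Readout: XTT, cell number. Baseline/neg ctrl DMSO; loss-of-signal scored.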

Row | SMILES | outcome
1 | CCCCCCC(C)Nc1ccc(Nc2ccccc2)cc1 (stereo not given) | inactive
2 | Clc1cc(Cl)c(-c2c(Cl)c(Cl)cc(Cl)c2Cl)cc1Cl | inactive
3 | CC(C)=CCCC(C)CC(=O)O (stereo not given) | inactive
4 | Oc1ccc2cc(SSc3ccc4cc(O)ccc4c3)ccc2c1 | inactive
5 | CC1(C)COCN1 | inactive
6 | COc1ccc(OC)c(N=Nc2c(O)ccc3ccccc23)c1 | inactive
7 | COc1ccc(CCO)cc1 | inactive
8 | CCC1CCCCC1 | inactive
9 | CCCCCCC(C)(C)S | inactive
10 | OC[C@H]1O[C@@H]2O[C@H]3[C@H](O)[C@@H](O)[C@@H](O[C@H]4[C@H](O)[C@@H](O)[C@@H](O[C@H]5[C@H](O)[C@@H](O)[C@@H](O[C@H]6[C@H](O)[C@@H](O)[C@@H](O[C@H]7[C@H](O)[C@@H](O)[C@@H](O[C@H]8[C@H](O)[C@@H](O)[C@@H](O[C@H]9[C@H](O)[C@@H](O)[C@@H](O[C@H]1[C@H](O)[C@H]2O)O[C@@H]9CO)O[C@@H]8CO)O[C@@H]7CO)O[C@@H]6CO)O[C@@H]5CO)O[C@@H]4CO)O[C@@H]3CO | inactive
11 | CC(C)Nc1nc(N)nc(Cl)n1 | inactive
12 | COC(=O)c1ccc([N+](=O)[O-])cc1 | inactive
13 | CN(c1nccc(=O)[nH]1)C1CCN(c2nc3ccccc3n2Cc2ccc(F)cc2)CC1 | inactive
14 | Nc1ccc2cc(S(=O)(=O)O)cc(O)c2c1N=Nc1ccccc1C(F)(F)F | inactive
15 | CCCCCCCCCCCC(=O)OCC(O)CO (stereo not given) | inactive
16 | CCCC(O)C(O)CO (stereo not given) | inactive
17 | COc1cccc(OC)c1O | inactive
18 | O=C(Nc1ccc([N+](=O)[O-])cc1)Nc1ccc([N+](=O)[O-])cc1 (tested in a mixture with another compound) | inactive
19 | CCCCCCCCCC(=O)OC | inactive
20 | CC1=C(Br)C(=O)C(Br)=C/C1=C(/c1ccccc1S(=O)(=O)O)c1cc(Br)c(O)c(Br)c1C | inactive

Row | SMILES | outcome
21 | CCCCCCOCCOCCO | inactive
22 | CN(C)c1ccncc1 | inactive
23 | Nc1c(S(=O)(=O)O)cc(Br)c2c1C(=O)c1ccccc1C2=O | inactive
24 | CC(C)(N=C=O)c1cccc(C(C)(C)N=C=O)c1 | inactive
25 | COc1cc(Cl)c(OC)cc1N | inactive
26 | C=Cc1ccc(C(C)(C)C)cc1 | inactive
27 | CCCCC(CC)COC(C)=O (stereo not given) | inactive
28 | O=C(c1ccccc1)C(O)c1ccccc1 (stereo not given) | inactive
29 | O=C1OC(=O)c2c(Br)c(Br)c(Br)c(Br)c21 | inactive
30 | CCOC(=O)CN | inactive
31 | C=CC(C)C#N (stereo not given) | inactive
32 | CCNCCO | inactive
33 | CS(=O)(=O)OCCCCOS(C)(=O)=O | inactive
34 | CCN(CCC#N)c1ccc(N=Nc2ccc([N+](=O)[O-])cc2)cc1 | inactive
35 | CCCCCCCC/C=C\CCCCCCCC(=O)OCC | inactive
36 | O=C(O)c1cc(C(=O)O)cc([N+](=O)[O-])c1 | inactive
37 | Nc1ccc(Cl)c([N+](=O)[O-])c1 | inactive
38 | C=Cc1ccncc1 | inactive
39 | C=C(C)[C@H]1CC=C(C)C(=O)C1 | inactive
40 | CCC(=O)OCCOc1ccccc1 | inactive
